The record followed here is PubChem BioAssay AID463173 (ICCB-Longwood Screening Facility, Harvard Medical School, 2010).

The whole screen tested about 52,000 compounds, of which about 1,700 (3.3%) were called active. Many of the other results were omitted from the sample, so actives are more common in it than they were. A number with no mark means an inactive call. No stated cut-off is given here; in the data, active means survival mostly below about 52% (no sharp cut-off); inactive means mostly above about 56%.

In this assay the test system is Wild type. Put plainly: growth inhibition of S. aureus wild type versus tarO mutant, primary screen, teichoic acid synthesis inhibitors, RN4220, OD600 (AID 463173). The note with it: S. aureus RN4220 wild type/DeltatarO growth, OD600, 18 h, stronger effect = lower value, screened at 18.75 µg/mL (by protocol).
`CC(C)S(=O)(=O)c1oc(-c2ccc(F)cc2)nc1S(=O)(=O)c1ccccc1`: the survival was 23%.

As for `CCc1ccc(OC(C)c2nc(-c3ccc(-n4cccc4)cc3)no2)cc1` (centres undefined), the survival was -4% (active). With `CCc1ccc(CNC(=O)C2CCN(C(=O)c3ccc(-n4c(C)cc5ccccc54)s3)CC2)cc1`, the survival was 81%. `COc1cccc(CNC(=O)CN2C(=O)COc3ccc(S(=O)(=O)Nc4ccccc4)cc32)c1`: the survival was 73%.

Turning to `Cc1ccc2[nH]c(CSc3nnc(NC(=O)c4ccc(Cl)cc4)s3)cc(=O)c2c1`, the survival is 71%. In the case of `CCOc1ccc(C(=O)Nc2cc(-c3nc4ccccc4s3)ccc2OC)cc1`, the survival is 163%. Regarding `COc1cc2ccccc2cc1C(=O)Nc1ccc2oc(-c3ccc(F)cc3)nc2c1`, the survival is 81%. `COc1ccccc1CCNC(=O)c1cc2c(=O)n3cccc(C)c3nc2n1C`: the survival is 85%.

Turning to `Cc1ccc(-c2nc3ccccc3[nH]2)cc1NC(=O)COc1ccc(Cl)cc1Cl`, the survival was 45%. For `O=C(NCCc1nc2ccccc2n1CCOc1ccc(Cl)cc1)C1CCCCC1`, the survival was 20%.

For `CCOC(=O)C1CCCN(S(=O)(=O)c2ccc3[nH]c(=O)oc3c2)C1` (centres undefined), the survival was 88%.

With `CCc1ccc(C2C(C(=O)Nc3ccc(Cl)cc3)=C(C)Nc3ncnn32)cc1` (centres undefined), the survival was 59%.

In the case of `CCn1nc(C)c2c(-c3ccccc3)cc(=O)n(C(C)C(=O)Nc3ccc(OC)c(OC)c3)c21` (centres undefined), the survival is 59%.

Turning to `Cc1ccc(OCC(=O)Nc2nnc(S(=O)(=O)N3CCc4ccccc43)s2)cc1`, the survival is 24%. On to `Fc1ccccc1Cn1c(-c2ccccc2)nc2ccccc21`, for which the survival was 1% (active). For `CCOC(=O)c1c(C)[nH]c(C)c1S(=O)(=O)N1CCC(C(=O)NCc2ccc(C)cc2)CC1`, the survival is 71%.

For the molecule `COc1ccc(-c2nc(SCC(=O)Nc3ccc4c(c3)OCCO4)c(-c3ccc(F)cc3)[nH]2)cc1OC`, the survival was 62%. For the molecule `Cc1ccc(NC(=O)CN2C(=O)c3ccccc3Sc3ccc(C(=O)N4CCCC4)cc32)cc1`, the survival was 64%. As for `Cc1ccc(C)n1-c1c(C(=O)NCC(C)c2ccccc2)sc2ncccc12` (centres undefined), the survival is 73%. The figure for `CCCN(C(=O)Cc1nc(-c2ccc(OC)cc2)no1)c1ccccc1C` is 87%. Turning to `Cc1ccc(NCc2cccn2-c2nnc(N3CCC(C(=O)NC(C)C)CC3)s2)cc1`, the survival is 121%. Turning to `COC(=O)c1ccc([C@@H]2Nc3c(cccc3C(F)(F)F)[C@@H]3C=CC[C@@H]32)cc1`, the survival was 3% (active). For `COc1cccc(CNC(=O)CCn2nc(C)c3c(C)n(-c4ccccc4)nc3c2=O)c1`, the survival is 82%. `Cn1cnc(S(=O)(=O)N2CCC(C(=O)NCc3ccc(Cl)cc3)CC2)c1`: the survival is 95%. For `CCOC(=O)c1cnc2c(ccc3ccccc32)c1Nc1ccc(OCC)cc1`, the survival is -2% (active).

Turning to `O=C(NCC(c1cccs1)S(=O)(=O)c1cccs1)c1ccccc1` (centres undefined), the survival is 70%. The figure for `CC(C)N(Cc1ccccc1)C(=O)CN1C(=O)CSc2ccc(S(=O)(=O)N3CCCC3)cc21` is 100%; for `COc1ccccc1CNC(=O)CC(c1ccc(C)cc1)N1Cc2ccccc2C1=O` (centres undefined) it is 60%; for `O=c1[nH]c2cc3c(cc2cc1CN(CCN1CCOCC1)C(=S)Nc1ccccc1)OCCO3` it is 109%. Regarding `Cc1ccc2nc(-c3ccc(O)cc3)c(Nc3ccc(Cl)cc3)n2c1`, the survival was 69%. With `CC1CCc2nc3ncn(Cc4ccc(Cl)cc4)c(=O)c3cc2C1` (centres undefined), the survival is 80%. For `CC(C)C(=O)Nc1ccccc1C(=O)OCc1cc(=O)n2nc(C3CC3)sc2n1`, the survival was 100%.

Regarding `Cc1nc2ccn(Cc3ccco3)c(=O)c2cc1C(=O)NCc1ccc(Cl)cc1`, the survival was 60%. On to `Cc1cn2c(=O)cc(COc3ccc(NC(=O)c4cccc(F)c4)cc3)nc2s1`, for which the survival was 122%. In the case of `CCCCOC(=O)CSc1ncnc2sc3c(c12)CCC(C)C3` (centres undefined), the survival is 15% (active). The figure for `CCOc1ccc(C(=O)NCCc2sc(-c3ccc(F)cc3)nc2C)cc1` is 97%.

Take `Cc1ccc(-n2nc(C)c3nc(CCC(=O)Nc4cccc(F)c4)c(=O)n(C)c32)cc1`: the survival is -6% (active). Regarding `CCCCn1c(NCc2ccc(N(C)C)cc2)nc2ccccc21`, the survival was 70%. Take `Cc1cn2c(=O)cc(COc3cccc(NC(=O)c4ccccc4Cl)c3)nc2s1`: the survival is 88%. As for `Nc1nonc1-c1nc2ccccc2n1Cc1ccc(Br)cc1`, the survival is 93%.

For `CCCOc1ccc(C2C(=O)N(C3CCCCCC3)CC(=O)N2Cc2ccccc2OC)cc1OC` (centres undefined), the survival is 87%. As to `CCOc1ccc(NC(=O)c2oc3ccccc3c2NC(=O)C2CCCCC2)cc1`, the survival was 84%. As for `COc1cc(NC(=O)C2CCN(S(=O)(=O)c3c(C)noc3/C=C/c3ccccc3F)CC2)cc(OC)c1OC`, the survival is 64%. The figure for `O=C(Nc1ccc(Br)cc1F)N1CCC(CN2CCc3ccccc3C2)CC1` is 63%; for `CCc1ccc(CNC(=O)CSc2c3c(nc4ccc(Cl)cc24)CCCC3)cc1` it is 76%; for `COc1ccc(C2CC(=O)N(Cc3cccc(F)c3)c3ccccc3S2)cc1` (centres undefined) it is 9% (active). For the molecule `CCC(CC)c1nn2c(=O)cc(COc3ccc(NC(=O)c4ccc(Cl)cc4)cc3)nc2s1`, the survival is 86%. Regarding `Cc1cccc(Cn2c(CNC(=O)c3ccccc3)nc3ccccc32)c1`, the survival is 84%.

`O=C(Nc1cccc(C(F)(F)F)c1)C1CCN(S(=O)(=O)c2cccs2)CC1`: the survival was 92%.

Regarding `CCOC(=O)c1c(Nc2cccc(C(=O)OC)c2)nnc(-c2ccccc2)c1-c1ccccc1`, the survival is 19%. `CC(C)OC(=O)C1=C(N)OC2=C(C(=O)CCC2)C1c1ccccc1F` (centres undefined): the survival is 114%. The figure for `O=C(CCC(=O)N1Cc2ccccc2Oc2ncccc21)Nc1ccc(Cl)cc1` is 10% (active); for `COc1ccc(/C=C/C(=O)Nc2ccc(Cl)c(Cl)c2)cc1OC` it is 5% (active); for `Cc1ccc(Cc2c(C)nc3nc(SCC(=O)NCCC(C)C)nn3c2C)cc1` it is 64%.

`COc1ccc(C)cc1NC(=O)N1CCN(c2cc(-c3noc(C)n3)ccc2C)CC1`: the survival is 85%. Regarding `COC(=O)c1ccccc1NC(=O)CCc1c(C)nc2c(c(C)nn2-c2ccccc2)c1C`, the survival is 117%.

Take `CC(C)(C)NC(=O)CCSc1nc(-c2ccc3c(c2)OCO3)cc(C(F)(F)F)n1`: the survival was 4% (active).

For the molecule `O=C(Cc1ccc(Cl)cc1)NCCc1csc2nc(-c3ccccc3F)nn12`, the survival is 69%.

As to `Cc1ccc(NCC(=O)N=Nc2c(O)[nH]c3ccccc23)cc1`, the survival was 114%.
